Most compounds without a hit are left out; they make up all but 2.8% or so of the library.
WRN helicase inh = inhibitors of human WRN helicase. Q14191. WRN helicase unwinding, fluorescent forked duplex, kinetic. Potency, µM (doses to about 114 µM), hits mostly inhibitors. actives 0.46% (n = 360,000). AID 651768; further: nearly all actives have a fitted effect of over 55% in size
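WRN at 20 nM final was preincubated with compound for 15 min at room temperature; reaction started with 100 nM forked duplex oligonucleotide carrying fluorophore and quencher plus 2 mM ATP (final). Unwinding followed kinetically by red fluorescence (ex 525/em 598 nm).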
Pol iota inh = blocks human DNA polymerase iota activity; Q9UNA4; Pol iota fluorescent replication assay, 10 min; Potency, µM (titrated, usually from 115 µM), hits mostly inhibitors; actives 1% (n = 390,000); AID 588590
Target sequence (Q9UNA4 whole entry, looked up): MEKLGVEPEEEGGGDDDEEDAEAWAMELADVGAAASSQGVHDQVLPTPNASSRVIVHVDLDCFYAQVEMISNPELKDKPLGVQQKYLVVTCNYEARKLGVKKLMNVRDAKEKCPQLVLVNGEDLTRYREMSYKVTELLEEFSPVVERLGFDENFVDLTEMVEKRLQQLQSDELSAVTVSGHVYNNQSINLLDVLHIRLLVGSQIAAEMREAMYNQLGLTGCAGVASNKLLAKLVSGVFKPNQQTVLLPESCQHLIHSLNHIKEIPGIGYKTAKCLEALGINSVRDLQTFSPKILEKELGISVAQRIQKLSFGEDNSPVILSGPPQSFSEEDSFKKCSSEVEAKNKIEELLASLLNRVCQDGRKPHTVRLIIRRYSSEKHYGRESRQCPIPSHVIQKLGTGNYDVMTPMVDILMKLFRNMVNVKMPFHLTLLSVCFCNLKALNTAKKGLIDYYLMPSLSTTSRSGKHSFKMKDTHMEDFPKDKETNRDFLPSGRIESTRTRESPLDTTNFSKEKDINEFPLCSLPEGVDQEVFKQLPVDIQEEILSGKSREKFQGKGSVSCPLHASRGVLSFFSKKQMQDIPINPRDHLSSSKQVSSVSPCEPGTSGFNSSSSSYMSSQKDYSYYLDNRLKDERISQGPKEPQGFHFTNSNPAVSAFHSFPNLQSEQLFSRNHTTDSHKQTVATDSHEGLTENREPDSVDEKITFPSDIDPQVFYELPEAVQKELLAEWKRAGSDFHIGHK
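Fluorescent replication assay read twice, at 0 min and 10 min after adding 50 nM (final) substrate. Enzyme (10 nM) and compounds were first incubated 15 min at room temperature; enzyme-free buffer wells were negative controls.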
PI5P4K alpha inh = PI5P4K alpha (human) kinase inhibition; PI5P4Kalpha enzyme, ADP-Glo luminescence, 60 min; stronger effect = lower value; actives 1.2% (n = 330,000); P48426; max response, %; active means max response of -50% or lower; inconclusive means between -30% and -50%; inactive means -30% or higher; further: value at the top dose of about 77 µM
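Quantitative HTS of the MLSMR library against PI5P4Kalpha with substrate. ATP added last at 5 microM final; room temperature, 60 minutes. Remaining ATP depleted, ADP converted and read as luminescence.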
POLB inh = inhibitors of human DNA polymerase beta. Potency, µM (highest dose often 114 µM), actives largely listed as inhibitors. actives 1.3% (n = 340,000). Pol beta primer extension/strand displacement, fluorescence kinetic. AID 485314
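Homogeneous kinetic assay of primer extension and strand displacement by 10 nM Pol beta, preincubated 15 min at room temperature with compound before 50 nM substrate (final) was added. Read at 0 and 10 min; four-parameter Hill fit.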
Pol kappa inh-1 = DNA polymerase kappa (human) inhibition. Potency, µM (titrated, usually from 107 µM), most hits filed as inhibitors. purified Pol kappa, fluorescent DNA synthesis assay, 10 min. Q9UBT6. actives 0.53% (n = 400,000)
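10 nM Pol kappa preincubated 15 min at room temperature with compounds, then reaction started with substrate at 50 nM final. Fluorescence read kinetically at 0 and 10 min; buffer-only wells served as negative control.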
Pol eta inh-1 = inhibitors of human DNA polymerase eta; actives 1.2% (n = 390,000); recombinant Pol eta, fluorescent DNA replication assay; AID 588591; Potency, µM (doses to about 114 µM), usual class: inhibitors; Q9Y253
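Pol eta at 10 nM preincubated with compounds 15 min at room temperature; reaction started with fluorescent substrate (50 nM final) and read kinetically at 0 and 10 min.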
Pol iota confirm = Inhibitors of human DNA polymerase iota, confirmation | AID 720496 | Pol iota primer extension, TAMRA/BHQ fluorescence | Potency, µM, most hits filed as inhibitors | shares compounds with Pol kappa inh-1 | actives 77% (n = 1,500)
Pol kappa inh-2 = Pol kappa (human) inhibition, cherry-pick confirmation. shares compounds with Pol eta inh-1. purified Pol-kappa, fluorescent strand-displacement substrate. Potency, µM, actives largely listed as inhibitors. actives 76% (n = 920)
Pol eta inh-2 = Pol eta (human) inhibition, cherry-pick confirmation; shares compounds with Pol eta inh-1; Pol eta primer extension, TAMRA/BHQ fluorescence, 10 min; Potency, µM, actives largely listed as inhibitors; actives 64% (n = 2,600); AID 720502
Of the large screens only hits and unclear results are named; the others gave an inactive call (follow-up assays come after a bar, where shown); ! = a repeat was not active. Unless noted, the call rests on the fitted dose curve; in most records, active means well fitted curve in the direction sought with a large enough effect; inconclusive means small, poorly fitted or top-dose-only effect, or another doubt; inactive means no such curve, though single readings can be large; an effect the other way counts as inactive or inconclusive.

O=C(O)c1ccc2c3c(cccc13)C(=O)N(c1ccccc1)C2=O	Pol iota inh 28µM, POLB inh 20µM, Pol kappa inh-1 89µM, Pol eta inh-1 18µM | Pol iota confirm inconclusive | Pol kappa inh-2 12 | Pol eta inh-2 24
O=C(Nc1ccc(N2CCCCC2)cc1)c1ccc([N+](=O)[O-])o1	Pol iota inh 40µM, PI5P4K alpha inh inconclusive, POLB inh 40µM, Pol kappa inh-1 inconclusive, Pol eta inh-1 50µM | Pol iota confirm 34 | Pol eta inh-2 60
CCOC(=O)c1ccc(N/N=C/c2cc(Br)cc([N+](=O)[O-])c2O)cc1	Pol eta inh-1 25µM | Pol iota confirm 67 | Pol eta inh-2 inconclusive
CN(C)c1ccc(/C=C/c2cc[n+]([O-])c3ccccc23)cc1	none (no result: WRN helicase inh, PI5P4K alpha inh, POLB inh, Pol eta inh-1)
Fc1ccc(C(c2nnc(-c3ccccc3)o2)N2CCN(c3ccccc3)CC2)c(Cl)c1 (stereo not drawn)	none (no result: WRN helicase inh, PI5P4K alpha inh)
CCCCNC(=O)C(NC(=O)c1ccc2c(c1)OCO2)C(=O)c1ccccc1 (stereo not drawn)	none (no result: Pol iota inh, POLB inh, Pol kappa inh-1, Pol eta inh-1)
O=C(CSc1ccsc1[N+](=O)[O-])Nc1cccc(F)c1	WRN helicase inh inconclusive, Pol iota inh inconclusive, PI5P4K alpha inh -77.2, POLB inh 7.08µM, Pol kappa inh-1 22.4µM, Pol eta inh-1 22.4µM | Pol iota confirm 67 | Pol eta inh-2 47.8
CC1CCN(c2nc3ccc(C(=O)NCc4ccccc4Cl)cc3s2)CC1	POLB inh inconclusive (no result: WRN helicase inh, PI5P4K alpha inh)
N#C/C(=C/c1ccc(OCc2ccc(C(=O)O)cc2)cc1)C(=O)Nc1ccccc1	Pol eta inh-1 inconclusive
CCCN(C(=O)c1cc(S(=O)(=O)N(C)c2ccccc2OC)ccc1C)C1CCS(=O)(=O)C1 (stereo not drawn)	none (no result: POLB inh)
CCn1c(SCC(=O)Nc2cc(OC)ccc2OC)nc2c(c1=O)SCC2	WRN helicase inh inconclusive, POLB inh 22µM
CCc1ccc(NC(=O)c2cc(S(=O)(=O)N3CCCCCC3)ccc2F)cc1	none (no result: WRN helicase inh, PI5P4K alpha inh)
C=C(C)C(=O)N1CC2(CC(c3cccc(NC(=O)/C=C\C=C/C)c3)=NO2)C[C@H]1C(N)=O (stereo partly drawn)	WRN helicase inh inconclusive, Pol iota inh 11µM, POLB inh inconclusive, Pol kappa inh-1 40µM, Pol eta inh-1 13µM | Pol iota confirm 13 | Pol eta inh-2 19
CC/C=C\C/C=C\C/C=C\CCCCCCCC(=O)O	WRN helicase inh 18µM, Pol iota inh 13µM, PI5P4K alpha inh inconclusive, Pol kappa inh-1 28µM!, Pol eta inh-1 7.9µM (no result: POLB inh) | Pol iota confirm 30 | Pol kappa inh-2 9.5 | Pol eta inh-2 24
O=C(N/N=C/c1ccc(OC(=O)c2ccc([N+](=O)[O-])cc2)cc1)c1cccnc1	none
Cc1ccc(NC(=O)Cn2cc(S(=O)(=O)Cc3ccc(F)cc3)c3ccccc32)cc1Cl	Pol iota inh 79µM, POLB inh 25µM, Pol kappa inh-1 inconclusive, Pol eta inh-1 18µM (no result: WRN helicase inh, PI5P4K alpha inh) | Pol iota confirm 47 | Pol eta inh-2 43
COc1ccc(OC)c(NC(=O)c2nc(SCc3ccccc3F)ncc2Cl)c1	none (no result: WRN helicase inh, PI5P4K alpha inh)
CCCCNC(=O)C1c2ccccc2OCC(=O)N1C1CC1 (stereo not drawn)	none (no result: Pol iota inh, POLB inh, Pol kappa inh-1, Pol eta inh-1)

High-throughput results from PubChem.
